Test results reported in PubChem BioAssay (NCATS).
Inconclusive results are not listed. Values without a mark were called inactive. Calls of active or inactive are those of the source. The call rests on the fitted dose curve; in most records, active means well fitted cell-killing curve with a large enough effect; inconclusive means small, poorly fitted or top-dose-only effect; inactive means no such curve, though single readings can be large or run the other way.

test: qHTS of pediatric cancer cell lines to identify multiple opportunities for drug repurposing: Primary screen for LAN-5 cells (AID 1347100); conditions: LAN-5 neuroblastoma viability, CellTiter-Glo luminescence, 48 h; series mostly up to 46 µM; activity change, negative = cytotoxic: at the top concentration
Source text: Drug repurposing or repositioning has been offered as a strategy for drug development in oncology programs. This approach has special potential for childhood cancers and other rare or orphan diseases, where the expected return on new drug development has been a disincentive to pharmaceuticals.
In this project we exploit the poly-pharmacology of drugs to discover new indications via phenotypic screening of a panel of 19 well-characterized cell lines derived from solid tumors seen in children and adolescents. The goal is to identify approved drugs with previously unrecognized anticancer properties that has the potential to reveal new mechanisms and biological processes involved in carcinogenesis or drug resistance. We employed a titration-based paradigm (quantitative high-throughput screening or qHTS), where all compounds were tested at multiple concentrations for their effect on cell viability. Concentration-response curves (CRCs) were derived directly from the primary screen, and both potency and efficacy values were used to identify compounds with robust bioactivity profiles. We screened the NIH Chemical Genomics Center (NCGC) Pharmaceutical Collection (NPC) and Mechanism Interrogation Plate (MIPE) small molecule collections of approved and investigational compounds against these cell lines; and measured metabolically active cells after 48 hours of compound treatment as a proxy for cell viability.
Assay Submitter: Nathalia J. Martinez, National Center for Advancing Translational Sciences, National Institutes of Health, Rockville, MD, USA; email: natalia.martinez@nih.gov
[1] Shen, M et al. Quantitative high-throughput phenotypic screening of pediatric cancer cell lines identifies multiple opportunities for drug repurposing. Oncotarget 2017 Dec 19;9(4):4758-4772. PMID 29435139.
The cells were obtained from University of North Carolina (UNC), Pediatric Preclinical Testing Program (PPT), and Coriell Institute (CI).
qHTS cell viability assay:
Cells were assayed in growth media at a density of 500-1,000 cells/well. Five microliters of cells were dispensed into 1,536-well, white, solid-bottom, TC-treated plates (Greiner Bio One) using a multidrop dispenser and incubated at 37 degrees C, 5% CO2, under a humidified atmosphere for 5 hours. Twenty-three nanoliters of compounds and controls (neutral control DMSO or positive control bortezomib at final concentration of 2.3 µM) were subsequently transferred by Kalypsys pintool. For primary screens, the MIPE collection was tested at 11-point dilutions (final concentrations range from 0.78 nM to 46 µM) and the NPC collection at 8-point dilutions (final concentrations range from 0.59 nM to 46 µM). Compounds tested in follow-up screens were assayed at 11-point dilutions. Cells were incubated for 48 hours, followed by addition of 3 µL of CellTiter-Glo (Promega). After a 15 min incubation at room temperature, samples were analyzed for luminescence intensity using a ViewLux High-throughput CCD imager equipped with clear filters.
Potency means the concentration at half of the fitted maximal effect.

Q: For CN1CCc2c(c3ccccc3n2Cc2ccc(C(=O)NO)cc2)C1, which Potency is on record?
A: 16.6 µM (active)

Q: With CN(N=O)C(=O)N[C@H]1C(O)OC(CO)[C@@H](O)[C@H]1O (stereo not given in full) as the molecule, how does the “activity change, negative = cytotoxic” value read?
A: 10.1%

Q: Which Potency does the source give for Cc1cnc(Nc2ccc(CN3CCOCC3)cc2)nc1Nc1cccc(S(=O)(=O)NC(C)(C)C)c1 here?
A: 1.32 µM (active)

Q: With O=C(Nc1ccc(Oc2ccnc3[nH]ccc23)c(F)c1)c1cccn(-c2ccc(F)cc2)c1=O as the molecule, how does the “activity change, negative = cytotoxic” value read?
A: -7.77%

Q: For CC(=O)OCC(=O)[C@@]1(O)CC[C@H]2[C@@H]3CCC4=CC(=O)CC[C@]4(C)[C@@H]3C(=O)C[C@@]21C, which “activity change, negative = cytotoxic” value is on record?
A: -0.65%

Q: With CC(C)Oc1ccc(C(=O)N[C@H](CNC(=O)CN(C)C)Cc2ccc(-c3cn4cccc([C@H](C)O)c4n3)cc2)cc1Cl as the molecule, how does the Potency read?
A: 1.05 µM (active)

Q: Which Potency does the source give for COc1cc(N2CCC(C(N)=O)CC2)ccc1Nc1nc(N)c(Cl)c(Nc2ccccc2S(=O)(=O)C(C)C)n1 here?
A: 0.235 µM (active)

Q: For CCn1c(=O)c2c(nc(C=Cc3ccc(OC)c(OC)c3)n2C)n(CC)c1=O, which “activity change, negative = cytotoxic” value is on record?
A: -7.84%

Q: With C=C1C(=CC=C2CCC[C@]3(C)[C@@H]([C@H](C)CCCC(C)(C)O)CC[C@@H]23)C[C@@H](O)C[C@@H]1O as the molecule, how does the Potency read?
A: 1.66 µM (active)

Q: With CCOC(=O)[C@H](CCc1ccccc1)N[C@@H](C)C(=O)N1[C@@H](C(=O)O)C[C@H]2CCC[C@@H]21 as the molecule, how does the Potency read?
A: 13.2 µM (active)

Q: With Cc1cnn(C)c1C(=O)Nc1cc(Nc2ccc3c(C=Cc4ccccn4)n[nH]c3c2)ccc1F as the molecule, how does the Potency read?
A: 14.8 µM (active)

Q: For CCOC(=O)N1CCN([N+]([O-])=NOc2ccc([N+](=O)[O-])cc2[N+](=O)[O-])CC1, which Potency is on record?
A: 11.8 µM (active)

Q: Which Potency does the source give for C[C@H](NCc1ccc(OCc2cccc(F)c2)cc1)C(N)=O here?
A: 7.43 µM (active)

Q: Which Potency does the source give for Oc1cc(-c2nc(-c3ccccc3)[nH]c2-c2ccncc2)ccc1Cl here?
A: 16.6 µM (active)

Q: For CCc1c(O)cc(O)c(C(=O)c2ccc(OCCN3CCOCC3)c(OC)c2)c1CC(=O)N(CCOC)CCOC, which Potency is on record?
A: 0.59 µM (active)

Q: With COc1ccnc2[nH]cc(C(=O)C(=O)N3CCN(C(=O)c4ccccc4)C[C@@H]3C)c12 as the molecule, how does the “activity change, negative = cytotoxic” value read?
A: 0.846%

Q: For O=C(CN1C(=O)C2(CCCC2)NC[C@H]1c1cc(F)cc(F)c1)Nc1ccc2c(c1)C[C@@]1(C2)C(=O)Nc2ncccc21, which “activity change, negative = cytotoxic” value is on record?
A: 5.39%

Q: Which Potency does the source give for NC(=O)Nc1sc(-c2ccc(F)cc2)cc1C(N)=O here?
A: 1.18 µM (active)

Q: Which “activity change, negative = cytotoxic” value does the source give for C=C1CCC2[C@](C)(CO)C(O)CC[C@]2(C)C1CC=C1C(=O)OCC1O (stereo not given in full) here?
A: 1.21% [at 92.7 µM]

Q: With O=C(NNC(=O)c1ccc(CNS(=O)(=O)c2ccc(F)c(Cl)c2)cc1)c1ccccc1 as the molecule, how does the “activity change, negative = cytotoxic” value read?
A: 0.0558%

Q: With CC1(C)O[C@@H]2C[C@H]3[C@@H]4CCC5=CC(=O)C=C[C@]5(C)[C@@H]4[C@@H](O)C[C@]3(C)[C@]2(C(=O)CO)O1 as the molecule, how does the “activity change, negative = cytotoxic” value read?
A: 3.85%

Q: Which Potency does the source give for Cc1cnc(Nc2ccc(N3CCN(C)CC3)cc2)nc1Nc1cccc(S(=O)(=O)NC(C)(C)C)c1 here?
A: 0.743 µM (active)

Q: For O=C(O)C(=O)Nc1cccc(C2=NN=N[N]2)c1, which “activity change, negative = cytotoxic” value is on record?
A: -22.9%

Q: With NC[C@H]1O[C@H](O[C@H]2[C@@H](O)[C@@H](O[C@H]3O[C@H](CO)[C@@H](O)[C@H](N)[C@@H]3O)[C@H](N)C[C@@H]2N)[C@H](N)C[C@H]1O as the molecule, how does the “activity change, negative = cytotoxic” value read?
A: -1.93%

Q: Which “activity change, negative = cytotoxic” value does the source give for CCCCCCCCCCCCCCCC(=O)OC[C@@H](NC(=O)C(Cl)Cl)[C@H](O)c1ccc([N+](=O)[O-])cc1 here?
A: 14.2%

Q: With NC(=O)c1cccc(-c2cccc(OC(=O)NC3CCCCC3)c2)c1 as the molecule, how does the “activity change, negative = cytotoxic” value read?
A: 3.1%

Q: Which “activity change, negative = cytotoxic” value does the source give for O=C(NCc1ccccc1)[C@H](Cc1ccccc1)NC(=O)[C@@H]1O[C@@H]1C(=O)NCCc1ccc(O)cc1 here?
A: -29.5%

Q: For N#Cc1c(NC(=O)c2cccc3ccccc23)sc2c1CCCC2, which Potency is on record?
A: 0.148 µM (active)

Q: Which Potency does the source give for CC(=O)N1CCN(c2ccc(OCc3nn(C)c(C)c3-c3cccc4c(CCCOc5cccc6ccccc56)c(C(=O)O)n(Cc5cccnc5)c34)cc2)CC1 here?
A: 0.148 µM (active)

Q: For C[C@@]12C(=O)OC(=O)[C@@]1(C)C1CCC2O1, which Potency is on record?
A: 2.35 µM (active)

Q: Which Potency does the source give for COc1cc(C=CC(=O)CC(=O)C=Cc2ccc(O)c(OC)c2)ccc1O here?
A: 9.59 µM (active)

Q: With CCNC(=O)c1cc2c(-c3cc(OCCN4CCCC4)c(Cl)cc3Cl)nc(N)nc2s1 as the molecule, how does the Potency read?
A: 1.48 µM (active)

Q: For CCOc1cc2ncc(C#N)c(Nc3ccc(OCc4ccccn4)c(Cl)c3)c2cc1NC(=O)C=CCN(C)C, which Potency is on record?
A: 1.48 µM (active)

Q: With O=C(O)[C@H](CC(=O)N1C[C@@H]2CCCC[C@H]2C1)Cc1ccccc1 as the molecule, how does the “activity change, negative = cytotoxic” value read?
A: 0.504%

Q: For O=S(=O)(O)CCSSCCS(=O)(=O)O, which “activity change, negative = cytotoxic” value is on record?
A: -2.46%

Q: Which “activity change, negative = cytotoxic” value does the source give for COc1cc2c(cc1O)CCC1C2CC[C@@]2(C)C1CC[C@@H]2O (stereo not given in full) here?
A: -9.81%

Q: Which Potency does the source give for COc1cc(OC)cc(-c2ccc3ncc4ccc(=O)n(-c5ccc(N6CCNCC6)c(C(F)(F)F)c5)c4c3c2)c1 here?
A: 2.64 µM (active)

Q: Which Potency does the source give for CC(C(C)N1CC(=O)NC(=O)C1)N1CC(=O)NC(=O)C1 (stereo not given) here?
A: 0.743 µM (active)

Q: For Cc1cnc(NC(=O)Nc2cc(Br)c(C)cc2OC[C@@H]2CNCCO2)cn1, which Potency is on record?
A: 1.87 µM (active)

Q: Which Potency does the source give for CN(CC(=O)N(Cc1ccc(C2CCCCC2)cc1)c1ccc(C(=O)O)c(O)c1)S(=O)(=O)c1c(F)c(F)c(F)c(F)c1F here?
A: 23.5 µM (active)
